Data from PubChem BioAssay AID624132 (Broad Institute, 2012).
In all, about 1,600 compounds went through this assay and about 1,500 (94%) were called active. The set was probably picked from earlier hits. The list is a sample of the results. Results with a measured potency or affinity are listed apart. Inconclusive results are not listed.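 How the source made its calls: active means signal drop with fitted half-maximal concentration at most twice the top valid dose for that sample; inconclusive means flat fit between 30 and 70% inhibition, or poor curve fit; inactive means the rest.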

experiment: Shn3 3'UTR reporter inhibitors, dose response, cell-based, Clone20 osteoblasts, firefly luciferase, cherry-picked (AID 624132); settings: Clone20 osteoblast Shn3 3'UTR firefly luciferase, 24 h; series mostly up to 35 µM; activity change, negative = inhibition: at the top concentration

Activity change, negative = inhibition, inactive:
CC(Cc1cccs1)NC(=O)Nc1ccc(F)cc1 (stereo not given) -3.91%, CCN1C(=O)[C@H]2[C@@H](c3ccc(-c4ccc(OC)cc4)cc3)N3CCC[C@@]3(C(=O)OC)[C@H]2C1=O -16.5%, COc1ccc(N(C)C(=O)c2ccc3snnc3c2)cc1 -3.31%, CC(=O)N1N=C(c2ccccc2)OC1c1ccc([N+](=O)[O-])s1 (stereo not given) -37.6%, Fc1ccccc1N1CCN(Cc2nc(-c3ccccc3)no2)CC1 24.1%, O=C(COC(=O)/C=C/c1ccc(OC(F)F)cc1)Nc1ccc2[nH]c(=O)[nH]c2c1 -5.42%, CCOc1ccc(NS(=O)(=O)c2cc(C(=O)NCCN3CCOCC3)ccc2C)cc1 11.4%, COCc1nn2c(N)c(C#N)cnc2c1-c1ccccc1 11.5%, NC(=O)NC(CC(=O)NCCc1ccccn1)c1ccccc1Cl (stereo not given) 2.62%, CCOC(=O)c1[nH]c(C)c(/C(O)=C2\C(=O)C(=O)N(CCCN3CCOCC3)C2c2cccs2)c1C (stereo not given) 29.2%, Cc1cc(-n2c(C)cc(C(=O)CSc3nncn3C)c2C)no1 21.8%, CSCCC(NC(=O)c1ccccc1)C(=O)OCC(=O)N(C)CCC#N (stereo not given) 5.19% [at 8 µM], COc1ccc(C(=O)OCC(=O)Nc2ccc3[nH]c(=O)[nH]c3c2)cc1 6.22%, Cc1csc(=O)n1CCC(=O)N(C)Cc1c(F)cccc1Cl 6.18%, COc1ccc(C(=O)OCC(=O)Nc2ncc([N+](=O)[O-])s2)cc1OC 21.4%, OC(c1ccccc1)C(O)C(c1ccccc1)N1CCCCC1 (stereo not given) -2.22%, CCCOc1ccc2oc(=O)c3c(c2c1)CCCN3C(=O)CN1CCN(c2ncccn2)CC1 125%, COc1ccc(N2C(=O)C(CC(=O)Nc3ccccc3)N(Cc3ccc(OC)c(OC)c3)C2=O)cc1 (stereo not given) 7.36%, CSc1cccc(NC(=O)N2CCCC(CNS(=O)(=O)Cc3ccccc3)C2)c1 (stereo not given) -20.4%, CCn1cc(CNCc2cn(-c3ccccc3C)nc2-c2ccc(OC)c(F)c2)cn1 -3.08%, CC(C)(C)N(Cc1ccccc1)C(=O)COC(=O)CCc1c[nH]c2ccccc12 -6.52%, Oc1c(C(c2cccs2)N2CCC3(CC2)OCCO3)sc2ncnn12 (stereo not given) -5.82%, COc1ccc(S(=O)(=O)NCCC(=O)OCC(=O)NC2CC2)cc1 79.6%, CC1=NN(c2cccc([N+](=O)[O-])c2)C(=O)C1 4.22%, CN=C1c2cc3cc(OC)ccc3n2CCN1Cc1ccccc1 -18.3%, Cc1noc(C)c1COC(=O)[C@@H](NC(=O)c1ccccc1)C(C)C -11.5%, CCCCC[C@H]1CN(Cc2ccc(OC)cc2)C(=O)[C@@H]1CC(=O)NCc1ccccc1 -56.9%, Cc1ccc(NC(=O)CN(C)C(=O)COc2cc(F)ccc2[N+](=O)[O-])cc1 -9.91%, Cc1cc(C)cc(C(=O)NCC(=O)OCC(=O)NCC(F)(F)F)c1 11.4%, Nc1c(Br)cc2c(c1Br)C(O)c1ccccc1-2 (stereo not given) 27.3%, O=C(CSc1nnc(Nc2ccccc2)s1)NC1CCS(=O)(=O)C1 (stereo not given) 16.4%, CN(C(=O)CSc1nc(-c2cccs2)nc2ccccc12)C1CCS(=O)(=O)C1 (stereo not given) -7.83%, CN(CC(=O)NCc1ccc2c(c1)OCO2)S(=O)(=O)c1ccc(Br)s1 -3.96%, Cn1cccc1Cc1nnc(SCC(=O)NCCc2ccccc2)n1-c1ccc(F)cc1 -16.1%, O=C(NC(NC(=S)Nc1c(Cl)cc(Cl)cc1Cl)C(Cl)(Cl)Cl)OCc1ccccc1 (stereo not given) -68.3%, COc1ccc(-c2nnn(CC(=O)Nc3ccc4c(c3)OCCO4)n2)cc1OC -6.19%, O=C(CSc1nc(C(F)(F)F)cc(=O)[nH]1)N1CCCC1 -20.5%, Cc1nc2ncnn2c(C)c1Cc1cccc(F)c1 -14.1%, CCOC(=O)C1CCN(C(=O)C(C)N(c2ccc(Oc3ccccc3)cc2)S(C)(=O)=O)CC1 (stereo not given) -14.2%, CCOc1ccc(Br)cc1C1=CC(=O)C[C@H](c2ccc(OC)cc2)C1 -22.4%, COc1ccccc1-n1ccnc(SCC(=O)NCc2ccccc2Cl)c1=O -16.1%, Cc1ccc(NC(=O)NCCCN2CCOCC2)cc1 12.6%, Nc1cc(=O)[nH]c(SCC(=O)Nc2cccc([N+](=O)[O-])c2)n1 10.6%, CCOC(=O)C1=C(C)N(CCCC(=O)O)C(=O)NC1c1ccc2ccccc2c1 (stereo not given) 6.64%, CCc1c(O)nc(SCC(=O)Nc2ccccc2)n(-c2ccccc2)c1=O 15.3%, O=C(CN1C(=O)C2CCCCC2C1=O)NC1CCCc2ccccc21 (stereo not given) 8.86%, Cc1cc(Sc2ccc([N+](=O)[O-])cn2)ccc1Br 22%, Cc1ccc(S(=O)(=O)N2CCCCC2)cc1NS(=O)(=O)c1ccccc1F -79.1%, O=c1c2ccccc2c(C=Nc2ccccc2O)c(O)n1-c1nccs1 -5.72%, COc1ccccc1-n1c(SCC(=O)Nc2cc(C)on2)nc2c(c1=O)SCC2 -19.3%, O=S(=O)(c1ccc(Cl)cc1)n1ccc2cccnc21 -26.5%, O=C(NCCCn1ccnc1)C(=O)NCC1OCCCN1S(=O)(=O)c1ccccc1 (stereo not given) 3.7%, O=C(NCCNC(=O)Oc1cccc2ccccc12)Oc1cccc2ccccc12 48.5%, O=C(CSc1nc2ncc(Cl)cc2[nH]1)N1CCOCC1 17.4%, C[C@@H]1CC=C[C@H]2[C@H]1C(=O)N(Cc1ccccc1)[C@H]2c1cccc([N+](=O)[O-])c1 -18.7%, CC(=O)Nc1sc2c(c1-c1nc3ccccc3s1)CCN(C(C)C)C2 -66.9%, COc1cc(C(=O)OCC(=O)NC2CCCCCC2)ccc1OCC(C)C -25.6%, Cc1ccc(NC(=O)C2CCCN(S(=O)(=O)c3c(C)noc3C)C2)cc1 (stereo not given) 59.3%, CCO[C@@H]1OC(C(=O)NC2CC2)=C[C@H](c2coc3ccccc3c2=O)[C@H]1CCCO 0.737%, O=C(Nc1cccc(S(=O)(=O)NC2=NCCC2)c1)C1CC(=O)N(c2ccc3c(c2)OCCO3)C1 (stereo not given) 0.562%, CCOC(=O)CNC(=O)C1(NC(=O)CNC(=O)OCc2ccccc2)CCCC1 38.8%, O=C(NNc1ccccc1)C(=O)NNS(=O)(=O)c1ccc(CCCl)cc1 -0.537%, Cc1ccc(C(=O)N2CCN(C)CC2)cc1S(=O)(=O)N1CCCCCC1 -10.2%, CCN(CC)S(=O)(=O)c1ccc(N(C)Cc2cccc(OC)c2OC)nc1 -35.1%, Cc1cc(C(=O)Cn2cnc3cc(F)ccc3c2=O)c(C)n1C1CC1 -59.4%, COc1ccc(S(=O)(=O)N2CCOCC2)cc1NC(=O)COC(=O)CC1CC2CCC1C2 (stereo not given) -38%, COc1cc(OC)cc(C(=O)OCC(=O)Nc2ccc(F)cc2F)c1 -2.85%, Fc1ccccc1N=C1NN=C(c2ccccc2)CS1 -45%, Nc1nc(=S)[nH]c2c1C1(CCCCC1)Cc1ccccc1-2 15.5%, CCCCCCC#Cc1ccc2c(c1)COc1c3ccccc3nn1-2 57%, O=C1N/C(=C/c2ccc(N3CCOCC3)o2)C(=O)N1c1ccccc1 38.1%, Cc1ccccc1N/C(=N/S(=O)(=O)c1ccccc1)c1ccc(F)cc1 -1.16%, C[C@@H]1CN([C@H](C)CO)C(=O)c2cc(Br)cnc2O[C@H]1CN(C)C(=O)Cc1ccncc1 -2.88%, C[C@@H]1CN([C@H](C)CO)C(=O)CCCn2nncc2CO[C@H]1CN(C)S(=O)(=O)c1ccc2c(c1)OCCCO2 -2.03%, Cc1cc(C)n(-c2cc(-n3nc(C)cc3C)ncn2)n1 -6.51%, OCCNc1nc(Nc2ccc(Cl)cc2)nc(N2CCCC2)n1 -42.6%, COc1c(C)cc(C(=O)C2CCCN(C(=O)c3cccc(-n4cccn4)c3)C2)cc1C (stereo not given) -0.537%, CC1CCN(C(=O)c2ccc(N3C(=O)C4CCC(C)CC4C3=O)cc2)CC1 (stereo not given) 12%, O=C(Cc1ccccc1)NCCS(=O)c1ccc(Cl)cc1 (stereo not given) 12.2%, CSc1nnc(-c2ccco2)n1-c1ccccc1 -27%, CCn1nnc2cc(C(=O)Nc3cc(Cl)ccc3C)ccc21 7.36%, O=C(CSc1nc2[nH]ncc2c(=O)[nH]1)Nc1ccccc1C(F)(F)F 3.2%, CC(C)c1c(O)c2c(n(-c3ccccc3)c1=O)CCCC2 -1.82%, Cc1ccc(C(=O)Nc2ccc3c(c2)C(=O)N(CC2CCCO2)C3=O)cc1 (stereo not given) 43.8%, O=C(CCS(=O)(=O)c1ccccc1)Nc1nc2c(s1)CCCC2 25.6%
